DT40 TDP1 no CPT = qHTS for Inhibitors of human tyrosyl-DNA phosphodiesterase 1 (TDP1): qHTS in cells in absence of CPT; DT40 Tdp1-/- hTDP1 cells, no CPT, ATP luminescence, 48 h; Potency, µM (highest dose often 46.2 µM), for inactives: top-dose activity change, negative = growth inhibition, most hits filed as inhibitors; actives 15% (n = 420,000); note: nearly all actives have a fitted effect of over 55% in size
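Chicken DT40 Tdp1-/- cells stably complemented with human TDP1 were seeded at 400 cells/well with DMSO in place of 20 nM camptothecin. After compound pinning, cells grew at least 48 hr at 37 °C; viability read by CellTiter-Glo luminescence.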
HT1080 IDH1KD tx = qHTS for induction of synthetic lethality in tumor cells producing 2HG: qHTS for the HT-1080-IDH1KD cell line | AID 686971, 2013 | actives 2% (n = 360,000) | Potency, µM (titrated, usually from 46.1 µM), without a hit: at the top dose activity, negative = toxicity, most hits filed as cytotoxic | HT-1080 IDH1 knockdown viability, ATP luminescence, 48 h;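 note: 0% = DMSO wells and -100% = cell-free medium wells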
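HT-1080-IDH1KD cells (IDH1 knocked down), 750/well in RPMI with 5% FBS, treated with compound 48 h at 37 degrees C. Viability by CellTiter-Glo luminescence, normalised to DMSO and no-cell wells; concentration-response curves classed.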
TDP1 cell CPT = qHTS for Inhibitors of human tyrosyl-DNA phosphodiesterase 1 (TDP1): qHTS in cells in presence of CPT. chicken DT40 Tdp1-/-;hTDP1 cells + 20 nM CPT, ATP luminescence, 48 h. Potency, µM (highest dose often 46.2 µM), for the others: at the top dose activity change, negative = growth inhibition, actives largely listed as inhibitors. actives 12% (n = 420,000); note: nearly all actives have a fitted effect of over 55% in size
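Chicken DT40 Tdp1-/- cells stably complemented with human TDP1 were seeded at 400 cells/well in medium containing 20 nM camptothecin, exposed to pin-transferred compounds, and grown at 37 °C for at least 48 hr. Viability was read as ATP luminescence.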
KB-3-1 cytotox = qHTS assay for MDR1-selective chemotherapeutics: Primary screen using the parental adenocarcinoma cell KB-3-1; KB-3-1 viability, CellTiter-Glo ATP luminescence, 72 h; Potency, µM (doses to about 46.1 µM), usual class: cytotoxic; actives 1.4% (n = 400,000); AID 1347075, 2019; note: nearly all actives have a fitted effect of over 60% in size
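72 h, 37 °C compound treatment of KB-3-1 parental cells; CellTiter-Glo added, 10 min, luminescence read. Data corrected against DMSO-only plates and normalized before curve fitting.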
KB-V1 MDR tox = qHTS assay for MDR1-selective chemotherapeutics: Primary screen using the drug-selected MDR subline cells KB-V1; KB-V1 MDR cells viability, CellTiter-Glo, 72 h; Potency, µM (top dose mostly 46.1 µM), actives largely listed as cytotoxic; actives 3.4% (n = 400,000); AID 1347076, 2019; note: nearly all actives have a fitted effect of over 60% in size
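Readout: CellTiter-Glo luminescence, 10 min after addition. Cells: KB-V1 MDR subline, 72 h at 37 degrees C with compound. Analysis: corrected, normalized data fitted to concentration-effect curves.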
HT1080-NT tox = qHTS for induction of synthetic lethality in tumor cells producing 2HG: qHTS for the HT-1080-NT fibrosarcoma cell line. AID 686970, 2013. Potency, µM (titrated, usually from 46.1 µM), inactives show at the top dose activity, negative = less viability, most hits filed as cytotoxic. actives 1.6% (n = 360,000). HT-1080-NT fibrosarcoma viability, CellTiter-Glo ATP luminescence, 48 h;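 note: NT is the 2HG producing partner of a matched IDH1 knockdown line; 0% = DMSO-treated cells and -100% = media-only wells without cells; nearly all actives have a fitted effect of over 55% in size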
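Viability by CellTiter-Glo luminescence after 48 h compound exposure at 37C of HT-1080-NT cells (750/well, RPMI, 5% FBS). % activity scaled between DMSO wells and medium-only wells, then curve-fitted and categorized by curve class.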
Active calls of the source: *; i = inactive; ? = inconclusive; nt = not tested or not shown. Only some compounds are listed: those with a hit (about 19% of all), similar ones and a draw of the others. Calls come from the whole dose curve; as a rule, active = well fitted curve in the direction sought with a large enough effect; inconclusive = small, poorly fitted or top-dose-only effect, or another doubt; inactive = no such curve, though single readings can be large; an effect the other way counts as inactive or inconclusive. Unless noted, % is set by controls: 0 for no effect and ±100 for the full control effect; potency is the fitted concentration of half-maximal effect.

SMILES | DT40 TDP1 no CPT | HT1080 IDH1KD tx | TDP1 cell CPT | KB-3-1 cytotox | KB-V1 MDR tox | HT1080-NT tox
Cc1ccc(/C=N\NC(=O)C2CN(S(=O)(=O)c3ccccc3)CCN2S(=O)(=O)c2ccccc2)cc1 (configuration not stated) | 18.4µM* | 3.1% | ? | i | i | -6.0%
Cc1ccc(CNC(=O)c2ccc3c(c2)c(C)c(C)n3Cc2ccc(Cl)cc2)o1 | 5.17µM* | nt | ? | i | i | nt
N#Cc1cn(-c2ccccc2)nc1-c1cc2ccccc2oc1=O | 16.4µM* | 0.4% | ? | i | i | -7.2%
CCN(Cc1ccccc1)C(=O)CN1C(=O)COc2ccc(S(=O)(=O)NC3CCCC3)cc21 | ? | -3.5% | 16.4µM* | i | i | 6.2%
CO/N=C/c1ccc(N2CCOCC2)c([N+](=O)[O-])c1 | -10.8% | 13.0% | 16.3% | i | i | 6.3%
COc1ccc(NC(=O)COc2ccc(C(=O)NCc3cccnc3)cc2OC)cc1 | ? | 13.7% | ? | i | i | -3.2%
COc1ccc(CN2C(=O)C(NC(=O)c3ccccc3C)(C(F)(F)F)N=C2c2ccccc2)cc1 (configuration not stated) | 14.6µM* | nt | 20.6µM* | i | i | nt
CN1/C(=C\C(=O)c2cccs2)C(C)(C)c2ccccc21 | -11.1% | 4.9% | -11.1% | i | ? | 4.4%
COC(=O)c1ccc(C2Nc3c(C)cc(C)cc3C3C=CCC32)cc1 (configuration not stated) | ? | nt | ? | i | ? | nt
COc1cc(C)ccc1OCCSc1nc2ccc(NC(C)=O)cc2s1 | 20.6µM* | nt | ? | i | i | nt
O=C(Cc1ccc(Cl)cc1)NCCc1cnc[nH]1 | -2.9% | 11.3% | 0.3% | i | i | 5.2%
COc1cc(F)ccc1-c1csc(C(C)(NC(C)=O)c2ccccc2)n1 (configuration not stated) | 5.17µM* | 28.1% | 11.6µM* | i | i | -3.3%
CCCCn1c(N)c(N(CCOC)C(=O)c2ccc(S(=O)(=O)N3CCCCCC3)cc2)c(=O)[nH]c1=O | -8.8% | 7.3% | 10.5% | i | i | 6.8%
COc1ccc2c(C=O)cn(C)c2c1 | -15.3% | 13.8% | -2.2% | i | ? | 0.0%
CCOc1ccccc1CNc1nc2ccccc2n1C | ? | -1.7% | -30.6% | i | i | -1.0%
COc1ccc(S(=O)(=O)N(C)C[C@H]2OCc3cnnn3CCCC(=O)N([C@@H](C)CO)C[C@H]2C)cc1 | -27.0% | -5.6% | 1.5% | i | i | -7.3%
COc1ccc(NC(=O)N2CCc3c(sc4c3CCCC4)C2c2ccc(F)cc2)cc1 (configuration not stated) | 20.6µM* | nt | ? | i | i | nt
O=C(COc1ccc(Cl)cc1)Nc1ccc(C(=O)NCc2cccnc2)cc1 | 9.2µM* | ? | 11.6µM* | ? | ? | ?
CCCCNC(=O)C[C@@H]1C[C@@]2(C(=O)OCC)CCCC=C2N(CCC2=CCCCC2)C1=O | 8.2µM* | -18.8% | 8.2µM* | i | ? | ?
Cc1onc(-c2ccccc2)c1C(=O)Nc1nnc(C(C)(C)C)s1 | 2.1% | -3.4% | -6.2% | i | i | 3.7%
O=C(O)C1C2C=CC(C2)C1C(=O)NCc1ccc(Cl)cc1Cl (configuration not stated) | -17.8% | -24.9% | -7.6% | i | i | -1.2%
Nc1c(-c2nc(-c3ccccc3Cl)no2)nnn1-c1ccccc1C(F)(F)F | -7.7% | nt | 2.0% | i | i | nt
CCOC1=C2CN(S(=O)(=O)c3ccc(C)cc3)C(c3cccc(Cl)c3)CC2N(S(=O)(=O)c2ccc(Cl)cc2)C(c2ccccc2)C1 (configuration not stated) | ? | 18.2% | ? | 5.17µM* | i | 13.3%
CC(C)n1c(SCC(=O)Nc2ccc(F)cc2)nc2c(oc3ccccc32)c1=O | ? | nt | ? | i | i | nt
COc1cc(S(=O)(=O)NCCc2c(C)[nH]c3ccccc23)c(C)cc1C | 18.4µM* | nt | 18.4µM* | i | ? | nt
SMILES | DT40 TDP1 no CPT | HT1080 IDH1KD tx | TDP1 cell CPT | KB-3-1 cytotox | KB-V1 MDR tox | HT1080-NT tox
C/C(=N\NC(=O)CSc1nc(C)cc(C)n1)c1cccs1 | 0.4% | 5.8% | 8.6% | i | i | 0.0%
Cc1cccc(N(C)C(=O)C2CCN(S(=O)(=O)c3cccc4nonc34)CC2)c1 | ? | nt | ? | i | i | nt
Cc1cc(C)n(-c2ccc(C(=O)N3CCc4ccccc43)cc2)n1 | 16.4µM* | -10.2% | ? | ? | ? | -12.5%
O=C(N/N=C/c1ccccc1)c1ccc(N2CCCC2=O)cc1 | -7.6% | 0.3% | 0.5% | i | i | 0.0%
C#CC1(NC(=O)NC(C)C)CCCCC1 | -3.4% | -3.9% | -1.8% | i | i | -0.8%
CCSc1nc(-c2ccccc2)nc2c1CCCC2 | ? | 8.8% | ? | i | i | -9.4%
CN(C(=O)CS(=O)(=O)c1cn(CC(=O)N2CCCC2)c2ccccc12)c1ccccc1 | 17.5% | -2.9% | -11.8% | i | i | -0.3%
S=C(Nc1ccc(Cl)cc1)NC1CC2CCC(C1)N2Cc1ccccc1 (configuration not stated) | 16.4µM* | 18.4µM* | 23.1µM* | ? | ? | ?
COC(=O)c1scc(-c2ccc(C)cc2)c1S(=O)(=O)Nc1ccc(F)cc1F | -20.2% | nt | -13.8% | i | i | nt
O=C(OCn1ncc(Cl)c(Cl)c1=O)c1ccccc1Cl | 4.61µM* | 5.8µM* | 2.31µM* | 3.66µM* | ? | 7.31µM*

Screening results (PubChem BioAssay)
